Results taken from PubChem BioAssay (NCATS).
Inconclusive results are not listed. The source made the active and inactive calls. Unless noted, calls come from the whole dose curve; as a rule, active = well fitted inhibition curve with a large enough effect; inconclusive = small, poorly fitted or top-dose-only effect; inactive = no such curve, though single readings can be large or run the other way.

Assay: Primary qHTS for Vero E6 cytotoxicity: counterscreen for inhibitors of SARS-S pseudo-typed particle cell entry (AID 1479150; calls by dose curve; for activity change, negative = cytotoxicity: % is set by controls: 0 for no effect and ±100 for the full control effect)
Conditions: cell viability; series mostly up to 57.1 µM; activity change, negative = cytotoxicity: at the top concentration

| SMILES | outcome | activity change, negative = cytotoxicity |
| --- | --- | --- |
| CCC(=O)O[C@H]1CC[C@H]2[C@@H]3CCC4=CC(=O)CC[C@]4(C)[C@H]3CC[C@]12C | inactive |  |
| C[C@H](N)[C@H](O)c1ccc(O)c(O)c1 |  | 4.81% (inactive) |
| Cc1nnc2n1-c1sc(CCc3ccc(CC(C)C)cc3)cc1C(c1ccccc1Cl)=NC2C (stereo unspecified) | inactive |  |
| CC#C[C@]1(O)CC[C@H]2[C@@H]3C[C@H](C)C4=CC(=O)CC[C@]4(C)[C@H]3CC[C@@]21C | inactive |  |
| O=C(N[C@H]1N=C(c2ccccc2F)c2cccc3c2N(CC3)C1=O)c1cc2ccccc2[nH]1 | inactive |  |
| CNC(=O)Oc1cccc2ccccc12 |  | -17.2% (inactive) |
| CCOC(=O)c1cncn1C(C)c1ccccc1 (stereo unspecified) | inactive |  |
| Oc1ccc([C@H]2CNCc3c2ccc(O)c3O)cc1O | inactive |  |
| CC[C@]1(O)CC[C@H]2[C@@H]3CCC4=CCCC[C@@H]4[C@H]3CC[C@@]21C | inactive |  |

Assay: Primary qHTS for inhibitors of La Crosse Virus (LACV) - induced cell death in SH-SY5Y cells (AID 1508616);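 note: top concentration of the series differs between compounds; 0% = infected DMSO wells and 100% = uninfected DMSO wells; higher means more rescue of cells from virus-induced death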
Conditions: SH-SY5Y LACV cytopathicity rescue, ATP luminescence, 6 d; series mostly up to 4.29 µM; activity change: at the top concentration
In short: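 SH-SY5Y cells (6000/well) plated 24 h, then given compounds by pin transfer and LACV at 0.01 MOI for 6 days at 37C. Viability measured by ATPLite luminescence, normalized to infected DMSO and uninfected DMSO.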

| SMILES | activity change |
| --- | --- |
| CCC(=O)O[C@H]1CC[C@H]2[C@@H]3CCC4=CC(=O)CC[C@]4(C)[C@H]3CC[C@]12C | -5.16% (inactive) |
| CCc1cc(OC)c(C[C@H](C)N)cc1OC | -1.69% [at 9.63 µM] (inactive) |
| CCCC(C)C1(CC)C(=O)N=C(S)NC1=O (stereo unspecified) | 2.53% (inactive) |
| CCNc1nc(Cl)nc(NCC)n1 | 8.72% (inactive) |
| CC(C)=CCN1CC[C@@]2(C)c3cc(O)ccc3C[C@@H]1[C@@H]2C | -15.7% [at 8.54 µM] (inactive) |
| Cc1ncc2n1-c1ccc(Cl)cc1C(c1ccccc1F)=NC2 | 138% (inactive) |
| Nc1ccc(N)cc1 | -24.9% (inactive) |
| Cc1nnc2n1-c1sc(CCc3ccc(CC(C)C)cc3)cc1C(c1ccccc1Cl)=NC2C (stereo unspecified) | -11.5% (inactive) |
| NCc1cccnc1 | -2.96% (inactive) |
| CC#C[C@]1(O)CC[C@H]2[C@@H]3C[C@H](C)C4=CC(=O)CC[C@]4(C)[C@H]3CC[C@@]21C | 5.59% (inactive) |
| O=C(N[C@H]1N=C(c2ccccc2F)c2cccc3c2N(CC3)C1=O)c1cc2ccccc2[nH]1 | -5.27% (inactive) |
| CNC(C)Cc1ccc2c(c1)OCO2 (stereo unspecified) | 35.1% [at 9.63 µM] (inactive) |
| COCC(=O)N(c1c(C)cccc1C)C(C)C(=O)OC (stereo unspecified) | 3.43% (inactive) |
| CC(Cc1ccc2c(c1)OCO2)NO (stereo unspecified) | -6.96% [at 9.63 µM] (inactive) |
| C[C@]12CC[C@H]3[C@@H](CC=C4C[C@@H](O)CC[C@@]43C)[C@@H]1CC[C@@H]2O | -9.44% (inactive) |
| CCN(CC)CCOC(=O)C(C)(c1ccccc1)c1ccccc1 | -3.49% (inactive) |
| CCOC(=O)c1cncn1C(C)c1ccccc1 (stereo unspecified) | 3.14% (inactive) |
| Oc1ccc([C@H]2CNCc3c2ccc(O)c3O)cc1O | -8.89% (inactive) |
| CCN(Cc1ccc(Cl)nc1)/C(=C/[N+](=O)[O-])NC | 2.14% (inactive) |
| CC[n+]1c(-c2ccccc2)c2cc(N)ccc2c2ccc(N)cc21 | 40.7% (inactive) |
| COc1cc(N)c(Cl)cc1C(=O)NC1CN2CCC1CC2 (stereo unspecified) | 14.2% (inactive) |
| CN1C(=O)[C@@H](NC(=O)c2cc3ccccc3[nH]2)N=C(c2ccccc2)c2ccccc21 | 16.8% (inactive) |
| CC(CC(C#N)(c1ccccc1)c1ccccc1)N(C)C (stereo unspecified) | 2.03% [at 8.54 µM] (inactive) |
| CN1C(=O)CN=C(c2ccccc2)c2cc([N+](=O)[O-])ccc21 | -4.11% (inactive) |
| CNC(=O)NC(O)C(Cl)(Cl)Cl (stereo unspecified) | -0.582% (inactive) |
| C[C@H]1C(=O)O[C@@H]2CCN3CC=C(COC(=O)[C@](C)(O)[C@]1(C)O)[C@H]23 | -0.589% (inactive) |
| Cc1nc2ccccc2c(=O)n1-c1ccccc1Cl | 17.8% [at 8.54 µM] (inactive) |
